In experiment [1] the test system is Mel-DCC-11. Description: cell viability relative to DMSO control (fraction of DMSO control); higher = less cytotoxic, active = 0.5 or less. The conditions noted are these: 1 µM; 120 h. In short, it runs like this:
(§1)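 Cells in 40 µl per well went into 384-well plates pre-spotted acoustically with a TargetMol library of 315 approved anti-cancer drugs, each at 1 µM in duplicate, for 120 h. Seeding was 2500/well for NHEM-hTERT immortalized melanocytes and 1500/well for patient-derived Mel-DCC-11 and its resistant subline Mel-DCC-11-R, which was run alone and with 8 µM of its selecting drug. Luminescence was read with ATPlite 1step. Viability was normalised to vehicle-treated controls and averaged over duplicates.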

For experiment [2], the system named is NHEM-hTERT. Described as above. The conditions noted are these: 1 µM; 120 h. In short, it runs like this: as §1
Experiment [3] concerns Mel-DCC-11-R. Description: cell viability relative to DMSO control (fraction of DMSO control); higher = less cytotoxic, active = 0.8 or less. The conditions noted are these: 1 µM, 120 h. In short, it runs like this: as §1

We go through 47 compounds from the supplement of paper PMC12808144.

Structures are written as SMILES. Values without a mark were called inactive.

For the compound `Nc1nc(=O)c2c([nH]1)NC[C@H](CNc1ccc(C(=O)N[C@@H](CCC(=O)[O-])C(=O)[O-])cc1)N2C=O.[Ca+2]` [Calcium Levofolinate], the cell viability in experiment [1] was 5.5; in experiment [2], 1.02; in experiment [3] (vemurafenib co-treatment 0 µM) it was 1.8; in experiment [3] (vemurafenib co-treatment 8 µM), 1.27.

With `CC(=O)Nc1cccc(-n2c(=O)n(C3CC3)c(=O)c3c(Nc4ccc(I)cc4F)n(C)c(=O)c(C)c32)c1` [Trametinib], the cell viability is 0.0655 (active) in experiment [1] and 0.453 (active) in experiment [2].

As to `COc1cccc2c1C(=O)c1c(O)c3c(c(O)c1C2=O)C[C@@](O)(C(=O)CO)C[C@@H]3O[C@H]1C[C@H](N)[C@@H](O)[C@H](C)O1.Cl` [Epirubicin hydrochloride], the cell viability in experiment [1] was 0.286 (active); in experiment [2], 0.647.

On to `COC(=O)C[C@](O)(CCCC(C)(C)O)C(=O)O[C@@H]1C(OC)=CC23CCCN2CCc2cc4c(cc2[C@H]13)OCO4` (some centres undefined) [Homoharringtonine], for which the cell viability in experiment [1] was 0.0644 (active); in experiment [2] it was 0.228 (active).

As to `Cc1cc(Nc2ncc(Cl)c(Nc3ccccc3S(=O)(=O)C(C)C)n2)c(OC(C)C)cc1C1CCNCC1`, the cell viability is 0.955 in experiment [1], 0.88 in experiment [2], 1.17 in experiment [3] (vemurafenib co-treatment 0 µM) and 0.873 in experiment [3] (vemurafenib co-treatment 8 µM).

Regarding `CC(COc1ccccc1)N(CCCl)Cc1ccccc1.Cl` (centres undefined) [Phenoxybenzamine hydrochloride], the cell viability in experiment [1] is 1.18; in experiment [2], 1.13; in experiment [3] (vemurafenib co-treatment 0 µM), 1; in experiment [3] (vemurafenib co-treatment 8 µM) it was 1.15.

`COc1cc(NS(C)(=O)=O)ccc1Nc1c2ccccc2nc2ccccc12` [Amsacrine]: the cell viability in experiment [1] is 1.1; in experiment [2], 0.72.

With `CCCCCCCCCCCCCCCCCCOCC(O)CO` (centres undefined) [Batyl alcohol], the cell viability in experiment [1] was 0.948; in experiment [2] it was 1.07.

On to `C[C@]12CC[C@@H]3c4ccc(O)cc4C[C@@H](CCCCCCCCCS(=O)CCCC(F)(F)C(F)(F)F)[C@H]3[C@@H]1CC[C@@H]2O` (some centres undefined) [Fulvestrant], for which the cell viability in experiment [1] is 1.05; in experiment [2], 0.817.

Take `CCCCCCCCCCCCCCCCOP(=O)([O-])OCC[N+](C)(C)C` [Miltefosine]: the values for the cell viability in experiment [1] and in experiment [2] were 1.01 and 1.17, respectively.

In the case of `CCCCCCCCCCCC1=C(O)C(=O)C=C(O)C1=O` [Embelin], the cell viability in experiment [1] is 1.24; in experiment [2], 1.01.

For `CNNCc1ccc(C(=O)NC(C)C)cc1.Cl` [Procarbazine hydrochloride], the cell viability in experiment [1] is 1.18; in experiment [2], 1.13.

Consider `COc1cccc2c1C(=O)c1c(O)c3c(c(O)c1C2=O)C[C@@](O)(C(=O)CO)C[C@@H]3O[C@H]1C[C@H](N)[C@H](O)[C@H](C)O1.Cl` [Doxorubicin hydrochloride], for which the cell viability in experiment [1] was 0.133 (active); in experiment [2], 0.454 (active).

Turning to `O=NN(CCCl)C(=O)NC1CCCCC1` [Lomustine], the figures for the cell viability in experiment [1] and in experiment [2] were 1.33 and 0.938, respectively.

In the case of `COc1ccc2cc1Oc1ccc(cc1)C[C@H]1c3c(cc4c(c3Oc3cc5c(cc3OC)CCN(C)[C@@H]5C2)OCO4)CCN1C` [Cepharanthine], the results for the cell viability in experiment [1] and in experiment [2] were 0.589 and 1.13, respectively.

With `O=C(Nc1c(Cl)cncc1Cl)c1ccc(OC(F)F)c(OCC2CC2)c1` [Roflumilast], the values for the cell viability in experiment [1] and in experiment [2] were 1.34 and 0.841, respectively.

Consider `N.N.O=C([O-])C1(C(=O)[O-])CCC1.[Pt+2]` [Carboplatin], for which the cell viability in experiment [1] was 1.13; in experiment [2], 1.05.

For `COc1cc2nccc(Oc3ccc(NC(=O)C4(C(=O)Nc5ccc(F)cc5)CC4)cc3)c2cc1OC` [Cabozantinib], the cell viability is 0.999 in experiment [1] and 0.739 in experiment [2].

Consider `C=CC(=O)Nc1cc(Nc2nccc(-c3cn(C)c4ccccc34)n2)c(OC)cc1N(C)CCN(C)C` [Osimertinib], for which the cell viability was 0.923 in experiment [1] and 1.16 in experiment [2].

Consider `Nc1nc(=O)c2c(CCc3ccc(C(=O)N[C@@H](CCC(=O)O)C(=O)O)cc3)c[nH]c2[nH]1` [Pemetrexed acid], for which the cell viability is 0.933 in experiment [1] and 1.19 in experiment [2].

For `CCCc1cc(C)[nH]c(=O)c1CNC(=O)c1cc(-c2ccnc(N3CCN(C)CC3)c2)cc2c1cnn2C(C)C`, the cell viability in experiment [1] was 1.45; in experiment [2] it was 1.01.

Turning to `CC(C)=CCC/C(C)=C/CC/C(C)=C/CC/C(C)=C/CC1=C(C)C(=O)c2ccccc2C1=O` [Menatetrenone], the cell viability in experiment [1] was 1.25; in experiment [2], 1.02.

As for `CC(=O)OCC(=O)[C@@]1(O)CC[C@H]2[C@@H]3CCC4=CC(=O)C=C[C@]4(C)[C@H]3[C@@H](O)C[C@@]21C` [Prednisolone-21-acetate], the cell viability in experiment [1] was 1.49; in experiment [2], 0.931.

For `CCN(CC)C(=S)SSC(=S)N(CC)CC` [Disulfiram], the cell viability in experiment [1] was 0.0336 (active); in experiment [2], 1.05.

For `O=c1[nH]c(=O)n(C2CCCO2)cc1F` (centres undefined) [Tegafur], the cell viability was 0.785 in experiment [1] and 0.922 in experiment [2].

In the case of `CCCCCOC(=O)Nc1nc(=O)n([C@@H]2O[C@H](C)[C@@H](O)[C@H]2O)cc1F` [Capecitabine], the cell viability was 1.18 in experiment [1] and 1.14 in experiment [2].

As to `COC(=O)N[C@H](C(=O)N1CC2(CC2)C[C@H]1c1ncc(-c2ccc3c(c2)C(F)(F)c2cc(-c4ccc5nc([C@@H]6[C@H]7CC[C@H](C7)N6C(=O)[C@@H](NC(=O)OC)C(C)C)[nH]c5c4)ccc2-3)[nH]1)C(C)C` [Ledipasvir], the cell viability in experiment [1] is 1.1; in experiment [2] it was 1.26.

For `CC(=O)c1c(C)c2cnc(Nc3ccc(N4CCNCC4)cn3)nc2n(C2CCCC2)c1=O.Cl` [Palbociclib hydrochloride], the cell viability in experiment [1] is 0.591; in experiment [2], 1.05.

For `CO[C@H]1C[C@@H]2CC[C@@H](C)[C@@](O)(O2)C(=O)C(=O)N2CCCC[C@H]2C(=O)O[C@H]([C@H](C)C[C@@H]2CC[C@@H](O)[C@H](OC)C2)CC(=O)[C@H](C)/C=C(\C)[C@@H](O)[C@@H](OC)C(=O)[C@H](C)C[C@H](C)/C=C/C=C/C=C/1C` [Rapamycin], the cell viability in experiment [1] was 1.24; in experiment [2] it was 0.819.

As to `Cc1nc2ccc(CN(C)c3ccc(C(=O)N[C@@H](CCC(=O)O)C(=O)O)s3)cc2c(=O)[nH]1` [Raltitrexed], the cell viability in experiment [1] was 1; in experiment [2], 1.03.

As for `CS(=O)(=O)CCNCc1ccc(-c2ccc3ncnc(Nc4ccc(OCc5cccc(F)c5)c(Cl)c4)c3c2)o1.Cc1ccc(S(=O)(=O)O)cc1.Cc1ccc(S(=O)(=O)O)cc1.O` [Lapatinib ditosylate monohydrate], the figures for the cell viability in experiment [1] and in experiment [2] were 1.13 and 1.05, respectively.

Turning to `CCN1CCN(Cc2ccc(Nc3ncc(F)c(-c4cc(F)c5nc(C)n(C(C)C)c5c4)n3)nc2)CC1.CS(=O)(=O)O` [abemaciclib mesylate], the cell viability in experiment [1] was 0.731; in experiment [2], 0.896; in experiment [3] (vemurafenib co-treatment 0 µM), 1.8; in experiment [3] (vemurafenib co-treatment 8 µM) it was 0.723 (active).

In the case of `CC1=C(/C=C/C(C)=C/C=C/C(C)=C/C=C/C=C(C)/C=C/C=C(C)/C=C/C2=C(C)CCCC2(C)C)C(C)(C)CCC1` [Beta-Carotene], the cell viability was 0.738 in experiment [1] and 0.916 in experiment [2].

With `OC[C@H]1O[C@@H](n2cnc3c2NC=NC[C@H]3O)C[C@@H]1O` [Pentostatin], the cell viability was 1.12 in experiment [1] and 1.1 in experiment [2].

`Cc1ccc(NC(=O)c2ccc(CN3CCN(C)CC3)cc2)cc1Nc1nc(-c2cccnc2)cs1` [Masitinib]: the values for the cell viability in experiment [1] and in experiment [2] were 1.25 and 0.801, respectively.

`O=NN(CCCl)C(=O)NCCCl` [Carmustine]: the cell viability in experiment [1] is 1.16; in experiment [2], 0.992.

As to `Nc1nc(=S)c2[nH]cnc2[nH]1` [Thioguanine], the cell viability in experiment [1] is 0.703; in experiment [2] it was 1.06; in experiment [3] (vemurafenib co-treatment 0 µM) it was 1.31; in experiment [3] (vemurafenib co-treatment 8 µM), 0.933.

Regarding `O=C(CCCCCCC(=O)Nc1ccccc1)NO` [Vorinostat], the cell viability in experiment [1] is 1.05; in experiment [2], 0.871; in experiment [3] (vemurafenib co-treatment 0 µM), 0.923; in experiment [3] (vemurafenib co-treatment 8 µM), 1.04.

In the case of `O=C(c1ccc(F)c(F)c1Nc1ccc(I)cc1F)N1CC(O)([C@@H]2CCCCN2)C1` [Cobimetinib], the cell viability is 0.0964 (active) in experiment [1], 0.715 in experiment [2], 0.309 (active) in experiment [3] (vemurafenib co-treatment 0 µM) and 0.302 (active) in experiment [3] (vemurafenib co-treatment 8 µM).

Regarding `COc1cccc2c1C(=O)c1c(O)c3c(c(O)c1C2=O)C[C@@](O)(C(=O)CO)C[C@@H]3O[C@H]1C[C@H](N)[C@H](O[C@H]2CCCCO2)[C@H](C)O1` [Pirarubicin], the cell viability in experiment [1] was 0.0404 (active); in experiment [2], 0.839; in experiment [3] (vemurafenib co-treatment 0 µM), 0.233 (active); in experiment [3] (vemurafenib co-treatment 8 µM) it was 0.0504 (active).

For the compound `C#C[C@]1(O)CC[C@H]2[C@@H]3CCc4cc(OC5CCCC5)ccc4[C@H]3CC[C@@]21C` [Quinestrol], the cell viability is 0.908 in experiment [1], 0.894 in experiment [2], 0.953 in experiment [3] (vemurafenib co-treatment 0 µM) and 1 in experiment [3] (vemurafenib co-treatment 8 µM).

With `Nc1ccc(F)cc1NC(=O)c1ccc(CNC(=O)/C=C/c2cccnc2)cc1` [Chidamide], the cell viability in experiment [1] is 1.27; in experiment [2], 0.668; in experiment [3] (vemurafenib co-treatment 0 µM) it was 1.34; in experiment [3] (vemurafenib co-treatment 8 µM) it was 1.16.

For the compound `COc1cc2c(Nc3ccc(Br)cc3F)ncnc2cc1OCC1CCN(C)CC1` [Vandetanib], the cell viability in experiment [1] is 1.16; in experiment [2], 1.02; in experiment [3] (vemurafenib co-treatment 0 µM), 1.29; in experiment [3] (vemurafenib co-treatment 8 µM) it was 1.01.

On to `C=CC(=O)N1CCC[C@@H](n2nc(-c3ccc(Oc4ccccc4)cc3)c3c(N)ncnc32)C1` [Ibrutinib], for which the cell viability in experiment [1] was 0.492 (active); in experiment [2] it was 1.05; in experiment [3] (vemurafenib co-treatment 0 µM) it was 0.855; in experiment [3] (vemurafenib co-treatment 8 µM), 0.733 (active).

`O=S(=O)([O-])CCS.[Na+]` [Mesna]: the cell viability is 1.18 in experiment [1], 1.09 in experiment [2], 1.11 in experiment [3] (vemurafenib co-treatment 0 µM) and 1.08 in experiment [3] (vemurafenib co-treatment 8 µM).

With `O=C([O-])CCCc1ccccc1.[Na+]` [Sodium Phenylbutyrate], the cell viability is 1.12 in experiment [1], 1.1 in experiment [2], 1 in experiment [3] (vemurafenib co-treatment 0 µM) and 1.07 in experiment [3] (vemurafenib co-treatment 8 µM).

As to `CNC(=O)c1ccc(N2C(=S)N(c3ccc(C#N)c(C(F)(F)F)c3)C(=O)C2(C)C)cc1F` [Enzalutamide], the cell viability in experiment [1] was 1.15; in experiment [2], 1.11; in experiment [3] (vemurafenib co-treatment 0 µM), 0.889; in experiment [3] (vemurafenib co-treatment 8 µM), 1.09.
